Source: PubChem (The Scripps Research Institute Molecular Screening Center)
AHR act – AHR activators, primary screen, cell-based, luminescence, luciferase reporter, human. AID 2796, 2010. activation, % at 5 µM. 2.5% of 320,000 active. AHR-responsive luciferase reporter cells; in the data active = activation above about 47%;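 note: 0% = vehicle wells and 100% = reference agonist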
hcDAF-12 act – H. contortus DAF-12 nuclear receptor activators, primary screen, cell-based, luminescence, HEK293, lit1-tk-luc reporter; 1.4% of 370,000 active; AID 652067, 2013; HEK293 hcDAF-12 lit1-tk-luc reporter; 0% DMSO, 100% Δ7-dafachronic acid; activation, % at 6.8 µM;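 active = activation above the mean of all tested compounds plus 3 SD, cut at about 5.5% in these data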;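 note: 100% = response to 3 µM Δ7-dafachronic acid high control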
DAX1 inh-1 – DAX1 (NR0B1) inhibitors on StAR promoter, primary screen, cell-based, luminescence, SF-1 (NR5A1), full-length DAX-1. HEK293T StAR-luciferase reporter, SF-1/DAX-1 repression relief. inhibition, % at 6.8 µM. 1.1% of 370,000 active;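 active = inhibition above the mean over all tested compounds plus 3 SD, cut at about 3.6% in these data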;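 note: 0% = DAX-1 cells with DMSO and 100% = cells lacking DAX-1 with DMSO; higher inhibition means more luminescence from relief of DAX-1 repression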
ssDAF-12 act – S. stercoralis DAF-12 nuclear receptor activators, primary screen, cell-based, luminescence, HEK293, GRIP1 co-expression, lit1-tk-luc. 1% of 370,000 active. HEK293 ssDAF-12/GRIP1 lit1-tk-luc reporter; % of 3 µM dafachronic acid response. Nuclear hormone receptor DAF-12 (Strongyloides stercoralis). activation, % at 6.8 µM;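 active = activation above the mean over all tested compounds plus 3 SD, cut at about 0.9% in these data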;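 note: 0% = DMSO-only wells and 100% = 3 µM delta7-dafachronic acid wells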
DAX1 inh-2 – DAX1 (NR0B1) inhibitors, primary screen, cell-based, HEK293, Gal4-DAX1, luciferase luminescence; inhibition, % at 6.75 µM; 0.99% of 340,000 active; HEK293 Gal4-DAX1 luciferase reporter;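 active = inhibition above the mean over all tested compounds plus 3 SD, cut at about 4.2% in these data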;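 note: 0% = DAX1-transfected cells with DMSO and 100% = empty-vector control cells with DMSO; inhibition shows as a rise in luminescence from relieved DAX1 repression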
hgDAF-12 ag – H. glycines DAF-12 receptor agonists, primary screen, cell-based, luminescence, HEK293, GAL4 fusion, UAS-luciferase | 1.8% of 370,000 active | Nuclear hormone receptor DAF-12 (Heterodera glycines), GAL4 fusion | HEK293 GAL4-hgDAF12 UAS-luciferase reporter, agonist luminescence; normalized to butyrate control | activation, % at 6.8 µM;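 active = activation above a cutoff set at the mean of all screened compounds plus 3 SD, cut at about 10% in these data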;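 note: 0% = DMSO wells and 100% = sodium butyrate wells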
DAX1 conf – DAX1 (NR0B1) inhibitors relieving SF-1 repression, confirmation, cell-based, luminescence, HEK293T, full-length DAX-1, SF-1 activated StAR promoter. inhibition, % at 6.8 µM. AID 652134, 2013. shares compounds with DAX1 inh-1. HEK293T StAR-promoter luciferase reporter, SF-1/DAX-1 repression. 87% of 2,400 active;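 active = inhibition above the average of every tested compound plus 3 SD, cut at about 3.8% in these data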;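 note: 0% = DAX-1 cells with DMSO and 100% = no DAX-1 control cells with DMSO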
SF1 mutant ctr – StAR reporter signal changes without DAX1, counter-screen for DAX1 inhibitor project, cell-based, luminescence, AF-2 mutant SF-1, transactivation; HEK293 StAR-luciferase, SF-1 AF2 mutant; inhibition, % at 6.8 µM; shares compounds with DAX1 inh-1; 78% of 2,400 active;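 active = inhibition above the mean of all tested compounds plus 3 SD, cut at about 3% in these data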;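 note: 0% = DAX-1 transfected cells with DMSO and 100% = cells without DAX-1 with DMSO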
LXR ag – LXR agonists, Gal4 luciferase reporter, confirmation, counter-screen for hcDAF-12 agonist project, cell-based, luminescence, HEK293, H. contortus campaign; shares compounds with hcDAF-12 act; 3,400 tested, under 10 active; activation, % at 6.8 µM; HEK293 Gal4-LXR tk-luc reporter, 24 h; normalized: DMSO 0%, positive control 100%;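 active = mean percent activation of the reporter above a cutoff set as the average over tested compounds plus their standard deviation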
Target sequence (P55055 whole entry, looked up, the tested form may be a part): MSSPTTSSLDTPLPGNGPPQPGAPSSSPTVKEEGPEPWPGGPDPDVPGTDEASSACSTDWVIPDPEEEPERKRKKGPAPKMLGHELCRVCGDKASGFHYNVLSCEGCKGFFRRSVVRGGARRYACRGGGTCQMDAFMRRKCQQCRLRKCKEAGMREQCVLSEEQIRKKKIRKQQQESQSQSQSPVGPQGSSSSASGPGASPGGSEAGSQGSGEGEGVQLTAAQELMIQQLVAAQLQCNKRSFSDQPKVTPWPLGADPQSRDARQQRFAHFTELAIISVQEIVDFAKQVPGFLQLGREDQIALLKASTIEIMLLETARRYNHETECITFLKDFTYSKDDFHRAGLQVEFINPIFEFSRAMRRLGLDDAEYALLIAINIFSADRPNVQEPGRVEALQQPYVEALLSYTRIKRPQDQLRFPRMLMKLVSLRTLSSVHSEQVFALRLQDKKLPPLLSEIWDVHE
hcDAF12 ag – H. contortus DAF-12 receptor agonists, confirmation, cell-based, luminescence, HEK293, lit1-tk-luc, triplicate; shares compounds with hcDAF-12 act; HEK293 hcDAF-12 lit1-tk-luc reporter; % of Δ7-dafachronic acid response; activation, % at 6.8 µM; 61% of 3,400 active;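 active = mean activation across triplicate tests above the threshold derived from the earlier primary screen, cut at about 5.5% in these data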;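 note: 0% = DMSO only wells and 100% = 3 µM Δ7-dafachronic acid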
An asterisk follows results filed as active; · = no result given. A selection: hits, their analogues and other compounds. The true share with any hit is near 5.7%.

SMILES	AHR act	hcDAF-12 act	DAX1 inh-1	ssDAF-12 act	DAX1 inh-2	hgDAF-12 ag	DAX1 conf	SF1 mutant ctr	LXR ag	hcDAF12 ag
Cn1c(CCN2CCCCC2)nc2cc(NC(=O)Nc3ccccc3)ccc21	-1	0	-1	-2	0	-5	·	·	·	·
O=C(NNC(=S)NCc1ccccc1)c1ccc(Br)cc1	-1	1	0	0	0	0	·	·	·	·
C(=Cc1c[nH]c2ccccc12)c1ccc2ccccc2n1	·	20*	8.1*	5.2*	-2	18*	8.0*	1	2	12*
COc1cc2c(=O)n(CCC(=O)NCC3CCCO3)c(=O)n(CC(=O)Nc3ccc(C)cc3C)c2cc1OC (stereo not drawn)	0	-1	0	-1	0	3	·	·	·	·
O=Cc1nccc2ccccc12	·	1	2	0	0	0	·	·	·	·
COc1ccc(CCNC(=O)COC(=O)C23CC4CC(CC(Br)(C4)C2)C3)cc1	-1	-3	-2	-1	-1	0	·	·	·	·
CC(=O)Nc1ccc(N/C(=N\S(=O)(=O)c2ccccc2)c2ccccc2)cc1	1	0	-3	0	0	-1	·	·	·	·
COC(=O)C(Cc1c[nH]c2ccccc12)NC(=O)c1ccc2nc[nH]c2c1 (stereo not drawn)	·	8.3*	8.7*	2.1*	4.5*	14*	13*	6.0*	1	6.9*
N#C/C(=C\c1ccc[nH]1)C(=O)Nc1ccccc1F	·	12*	7.4*	4.3*	1	12*	9.5*	7.0*	1	8.6*
O=C(CCN1C(=O)NC2(CCCC2)C1=O)Nc1ccc(-c2nc3ccccc3s2)cc1	23	7.7*	5.8*	1.0*	-1	13*	13*	5.8*	1	7.6*
COc1ccc2nc3n(c(=O)c2c1)-c1ncccc1C(=O)NC3CC(C)C (stereo not drawn)	·	1	0	0	2	-1	·	·	·	·
O=C1NC(c2ccc(Br)cc2)Oc2ccccc21 (stereo not drawn)	-5	-2	0	-1	0	-1	·	·	·	·
O=C(O)c1ccc(N/N=C/c2cccc(F)c2)cc1	19	7.1*	6.3*	1.2*	0	21*	15*	8.3*	1	10.0*
Cc1ccc(C)c(NC(=O)c2ccc3ccccc3n2)c1	41	17*	5.0*	2.6*	1	11*	15*	10*	2	22*
COc1ccc2cc(-c3cc(C(=O)O)c4ccccc4n3)ccc2c1	-14	8.8*	5.2*	3.0*	-4	13*	11*	3.2*	2	5
COC(=O)[C@H](Cc1c[nH]c2ccccc12)NC(=O)Cc1c[nH]c2ccccc12	16	1	0	-1	1	2	·	·	·	·
O=C(O)c1ccc(N/N=C/C(Br)=C/c2ccccc2)cc1	7	8.1*	5.2*	1	-1	22*	13*	4.2*	2	13*
CCN(C[C@H]1N[C@@](Cc2ccccc2)(C(=O)OC)[C@H]2C(=O)N(C)C(=O)[C@@H]12)C(=O)c1ccc(F)cc1	0	-1	2	-1	0	-2	·	·	·	·
Cn1cccc1C(=O)OCc1csc(-c2ccccc2)n1	40	16*	5.3*	3.1*	2	16*	14*	8.0*	2	17*
COc1ccc(C(=O)NCCSc2ccccc2)cc1	6	7.4*	5.1*	0	-1	12*	12*	5.2*	1	6.5*
O=C(Nc1cccc(O)c1)C(=O)Nc1ccccn1	-1	8.2*	6.1*	0	-2	9	10*	5.6*	1	4
Oc1ccc(/C=C/c2ccc3ccccc3n2)cc1	-2	1	0	-2	-7	0	·	·	·	·
O=C(Nc1nc2c(F)c(F)c(F)cc2s1)c1ccco1	2	1	0	-1	1	5	·	·	·	·
COc1ccc(-c2cc(=O)c3c(O)c(OC)c(O)cc3o2)cc1	-1	6.7*	5.1*	1.3*	-4	10	16*	8.3*	1	5
C=CCn1c(SCC(=O)N(CCOC)c2c(N)n(CC(C)C)c(=O)[nH]c2=O)nc2ccccc21	5	2	3	-1	-1	1	·	·	·	·
SMILES	AHR act	hcDAF-12 act	DAX1 inh-1	ssDAF-12 act	DAX1 inh-2	hgDAF-12 ag	DAX1 conf	SF1 mutant ctr	LXR ag	hcDAF12 ag
Cc1ccsc1C(=O)OCc1csc(-c2ccccc2)n1	18	13*	4.7*	2.7*	1	16*	21*	14*	1	14*
CC1CC2OC2CC1COC(=O)C1CC2OC2CC1C (stereo not drawn)	·	-2	-1	-1	0	0	·	·	·	·
O=C(NNS(=O)(=O)c1ccccc1)c1cccc([N+](=O)[O-])c1	1	1	0	0	1	2	·	·	·	·
O=C(Nc1nc2c(F)cc(F)cc2s1)c1ccco1	13	9.1*	5.6*	0	1	12*	11*	6.3*	1	5
O=C(O)CCSc1ncnc2sc(-c3ccccc3)cc12	-12	-5	-2	-3	0	-14	·	·	·	·
C(=Cc1c[nH]c2ccccc12)c1nccc2ccccc12	·	24*	15*	4.1*	-2	23*	14*	7.1*	2	18*
